hNpr1 antagonist: Natriuretic polypeptide receptor (hNpr1) antagonism - Primary qHTS | Atrial natriuretic peptide receptor 1 (Homo sapiens), P16066 | HEK293 hNpr1 GloSensor cGMP, ANP-stimulated luminescence | Potency, µM (series often up to 46.3 µM), for the others: top-dose activity change, negative = inhibition, most hits filed as inhibitors | 76,000 compounds, 1.6% hits; calls by dose curve; also: nearly all actives have a fitted effect of over 60% in size
Target sequence (P16066 whole entry, looked up): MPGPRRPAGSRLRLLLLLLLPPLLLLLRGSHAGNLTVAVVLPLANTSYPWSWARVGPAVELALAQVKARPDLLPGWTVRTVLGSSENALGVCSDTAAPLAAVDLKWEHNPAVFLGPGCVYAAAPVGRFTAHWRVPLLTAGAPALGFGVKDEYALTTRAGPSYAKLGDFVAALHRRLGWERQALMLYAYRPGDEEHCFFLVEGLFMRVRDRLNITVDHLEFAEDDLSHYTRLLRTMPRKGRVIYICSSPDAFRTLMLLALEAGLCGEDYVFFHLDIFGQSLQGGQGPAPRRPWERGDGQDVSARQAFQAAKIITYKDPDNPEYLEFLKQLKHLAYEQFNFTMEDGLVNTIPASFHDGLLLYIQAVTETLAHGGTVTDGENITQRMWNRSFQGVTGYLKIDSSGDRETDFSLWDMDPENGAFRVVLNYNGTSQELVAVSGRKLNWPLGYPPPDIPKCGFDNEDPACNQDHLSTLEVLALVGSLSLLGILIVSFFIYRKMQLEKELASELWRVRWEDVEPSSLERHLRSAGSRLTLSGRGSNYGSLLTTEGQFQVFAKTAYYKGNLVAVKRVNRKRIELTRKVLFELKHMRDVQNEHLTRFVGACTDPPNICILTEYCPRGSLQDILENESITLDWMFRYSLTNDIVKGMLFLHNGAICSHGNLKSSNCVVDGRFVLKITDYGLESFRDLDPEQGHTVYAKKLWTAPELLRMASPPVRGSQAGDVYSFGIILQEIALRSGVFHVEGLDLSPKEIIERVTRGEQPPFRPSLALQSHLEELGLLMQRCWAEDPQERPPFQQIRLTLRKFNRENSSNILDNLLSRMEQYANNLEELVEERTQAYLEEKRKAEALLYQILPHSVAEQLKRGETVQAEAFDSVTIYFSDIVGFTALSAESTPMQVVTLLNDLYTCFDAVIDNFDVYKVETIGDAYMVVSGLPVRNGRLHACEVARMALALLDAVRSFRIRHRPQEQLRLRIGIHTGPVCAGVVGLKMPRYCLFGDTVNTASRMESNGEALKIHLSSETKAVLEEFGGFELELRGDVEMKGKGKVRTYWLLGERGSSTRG
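HEK293 cells stably expressing human Npr1 and cGMP GloSensor pGS-40F, loaded 2 h with 2% GloSensor reagent, given compound 30 min at room temperature. Luminescence read before and 20 min after 0.1 nM hNppA.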
HEK cytotox: Cytotoxic Profiling in HEK 293 Cell Line of Diverse Libraries Using Quantitative High-Throughput Screening; Potency, µM (top dose mostly 115 µM), for inactives: top-dose activity change, negative = cytotoxicity, hits mostly inhibitors; HEK 293 viability, ATP luminescence (CellTiter-Glo), 48-72 h; 94,000 compounds, 6.6% hits; also: nearly all actives have a fitted effect of over 60% in size
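Cells seeded first (HEK 293, 250 cells/well), then compound added by pintool. Incubation ran 48 or 72 hr at 37 degree Celsius. CellTiter-Glo was added and luminescence imaged after 10 min at room temperature.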
3T3 cytotox: Cytotoxic Profiling in NIH 3T3 Cell Line of Diverse Libraries Using Quantitative High-Throughput Screening; NIH 3T3 viability, CellTiter-Glo ATP luminescence, 48-72 h; Potency, µM (titrated, usually from 96.7 µM), inactives show top-dose activity change, negative = cytotoxicity, actives largely listed as inhibitors; 94,000 compounds, 4.3% hits; also: nearly all actives have a fitted effect of over 55% in size
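Cytotoxicity was measured by CellTiter-Glo ATP luminescence after 48 or 72 h compound exposure at 37 °C. Mouse NIH 3T3 fibroblasts were seeded at 400 cells/well and dosed by 23 nL pin transfer.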
Luciferase inh: Firefly luciferase inhibition profiling of diverse chemical library using quantitative high-throughput screening; Potency, µM (top dose mostly 115 µM), hits mostly inhibitors; Luciferin 4-monooxygenase (Photinus pyralis), P08659; 76,000 compounds, 2.5% hits; purified P. pyralis luciferase, luminescence, biochemical; AID 1347043, 2019; also: nearly all actives have a fitted effect of over 65% in size
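Biochemical qHTS: compound (6-point titration) added to 10uM D-luciferin plus 10uM ATP in Tris acetate pH 7.5 buffer with Mg, Tween-20 and BSA, then purified enzyme at 10nM; light output imaged.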
An asterisk follows results filed as active; i = inactive; ? = inconclusive; / = no result given; [ ] = dose if it differs, or a comment. In the library only some 11% were active in any assay of this set; here they are far more common. Unless noted, calls follow the shape of the dose curve; as a rule, active = well fitted curve in the direction sought with a large enough effect; inconclusive = small, poorly fitted or top-dose-only effect, or another doubt; inactive = no such curve, though single readings can be large; an effect the other way counts as inactive or inconclusive. % is scaled to controls: 0 for no effect and ±100 for the full control effect; potency is read from the fitted curve at half-maximal effect.

SMILES	hNpr1 antagonist	HEK cytotox	3T3 cytotox	Luciferase inh
COc1cccc(C(=O)NCCn2ccn3nc(-c4ccc(C)c(C)c4)cc3c2=O)c1	-19%	-20%	-9%	?
CCc1cccc2c(C(CC(=O)NCCOC)c3ccc(OC)c(OC)c3)c[nH]c12 (centres undefined)	0%	-4%	-7%	i
COc1ccc(C(=O)N2CCC3(CC2)OC(=O)N(Cc2ccccc2F)C3(C)c2ccccc2)cc1 (centres undefined)	2%	45µM*	35µM*	i
COc1ccc(NC(=O)COc2cccc(-c3nnc4n3CCCC4)c2)cc1	-1%	0%	-14%	i
CN(C)c1cc(=O)c2ccnc(Nc3ccccn3)c2o1	8%[70.6 µM]	-25%[230 µM]	71µM*	i
Cc1cc(C(=O)N2CC(n3c(C)cnc3-c3ccccc3)C2)n(C)n1	/	-8%	-15%	/
Cc1cc(C)c(CNC(=O)c2nc(-c3cccc(O)c3)cc3c2ccn3C)c(=O)[nH]1	-3%[70.6 µM]	?	25µM*	i
COc1ccc2[nH]c(C[C@@H]3C[C@@H](C(C)C)[C@H](CNCc4ccccc4O)C=C3C)nc2n1	?	45µM*	35µM*	i
C=CCn1cc2c3c(cccc31)[C@H](CC(C)C)N[C@H](C(=O)NCCC)C2	1%[70.6 µM]	50µM*	71µM*	i
COc1cccc(-c2ccc(CN3CCCC(NC(=O)c4ccc(Cl)nc4)C3)cc2)c1 (centres undefined)	/	14µM*	32µM*	/
O=C(NC1CCN(CCn2nc3n(c2=O)CCCC3)C1)c1ccc(Cl)cc1 (centres undefined)	/	-9%	-13%	/
O=C(COc1ccccc1)N1CC(CNc2cccnc2)C2(C1)CN(c1ccccc1)C2 (centres undefined)	-12%[70.6 µM]	71µM*	?	i
CCc1cccc2c(C(CC(=O)NCC(C)C)c3cccc([N+](=O)[O-])c3)c[nH]c12 (centres undefined)	-1%	?	35µM*	i
CN1CCOc2c(C(=O)NCCc3cnc[nH]3)cc(-c3ccccc3F)cc21	2%[70.6 µM]	89µM*	?	i
COCCN1CCC2(CCC1=O)CCN(C(=O)Nc1cccc(Br)c1)CC2	-2%	3%	-19%	i
CNC(=O)c1cc(C2CC2)nc2onc(C3CCN(C(=O)COC)CC3)c12	/	i	i	/
O=C(c1ccccc1F)N1CCCC(C(=O)N2CCCC2c2nc3ccncc3[nH]2)C1 (centres undefined)	/	i	-9%	/
Cc1ccc(Nc2ccnc(N3CCCC3C(=O)NCCc3ccccc3)n2)cc1 (centres undefined)	/	?	-38%	/
CN1c2cc(C(=O)Nc3ccc(OC(F)(F)F)cc3)ccc2C(=O)N2CCCC21 (centres undefined)	0%	-24%	-1%	40µM*
CC#CCn1cc2c3c(cccc31)[C@H](CC(C)C)N[C@H](C(=O)NCCN1CCOCC1)C2	-10%[70.6 µM]	?	100µM*	i
COc1ccc(-c2cc(N3CCCC(NC(=O)c4cccc(NC(C)=O)c4)C3)n[nH]2)cc1 (centres undefined)	-6%	?	?	28µM*
CN1c2cc(C(=O)Nc3ccc(Cl)cc3)ccc2C(=O)N2CCCCC21 (centres undefined)	0%	?	?	?
CN(C)C(=O)c1cccc2c1CCN2C(=O)C1CC1	14%	6%	-10%	i
O=C(NC1CCCCC1)c1cn2cc(-c3ccccc3)sc2n1	/	63µM*	?	/
O=S1(=O)c2cccnc2OC(COc2ccccc2)CN1Cc1cccs1 (centres undefined)	/	?	28µM*	/
SMILES	hNpr1 antagonist	HEK cytotox	3T3 cytotox	Luciferase inh
CCc1nc2c(c(-c3ccc(Cl)cc3)n1)CCN(Cc1ccc(C(F)(F)F)cc1)CC2	-1%	50µM*	-14%	i
O=C(C1CCN(Cc2ccccc2-c2ccccc2F)CC1)N1CCOCC1	/	-23%	-22%	/
Cn1ccnc1CN1CCC2(CC1)OC(=O)N(Cc1ccccc1F)C2(C)c1ccccc1 (centres undefined)	4%	?	?	i
O=C(NC1CCCC1)c1cc(-c2cccc(C(F)(F)F)c2)c2cccn2n1	/	40µM*	?	/
CN1CCCC2(Cc3ccccc3CN(C(=O)C3CCCC3)C2)C1 (centres undefined)	/	-9%	-2%	/
Cc1cc(=O)n(CC(=O)Nc2ccc(C)c(C)c2)c(N2CCN(c3ccccc3)CC2)n1	4%	?	-29%	i
Cn1c2c(c3cc(F)ccc31)CN(C(=O)Nc1ccc(Cl)cc1Cl)CC2	-13%	?	?	i
CC(C)Oc1ccccc1CN1C[C@@H](CO)[C@H](c2ccncc2)C1	-17%	40µM*	?	i
COc1cc(CNC(=O)c2ccc3c(c2)NC(C)(CNc2ccccc2)CO3)cc(OC)c1 (centres undefined)	1%	35µM*	?	i
O=C(c1ccccn1)N1CC(n2cc(COCc3ccccc3)nn2)C1	/	-3%	-10%	/
COc1ccc2[nH]c(C(=O)N3CCC4(CC3)CC(O)CCO4)cc2c1 (centres undefined)	0%	2%	2%	i
CCc1nc(N2CCc3ccccc3C2)ncc1C(=O)O	-22%	32µM*	25µM*	22µM*
O=C(NCC(F)F)C1CCCN(Cc2cccc(-c3cccs3)c2)C1 (centres undefined)	/	89µM*	?	/
O=C(OCc1ccccc1)N1CCOCC12CCN(Cc1ccc(O)cc1)CC2	-10%[70.6 µM]	?	79µM*	i
O=C(NCCN[S+](=O)([O-])c1ccccc1)c1cccc(-c2ccc(C(F)(F)F)cc2)c1	/	10µM*	22µM*	/
COc1ccc(-c2nc3cc(C(=O)NCCCc4ccccc4)ccc3o2)cn1	/	-28%	-23%	/
O=C(c1ccc(Cl)cc1)N1CCC2(CC1)CC(c1cccc(C(F)(F)F)c1)=NO2	/	32µM*	?	/
CC(=O)Nc1ccc(CN2C(=O)OC3(CCN(Cc4ccc(C#N)cc4)CC3)C2(C)c2ccccc2)cc1 (centres undefined)	-14%	?	-28%	i
CCCc1noc(-c2ccn3c(CNC(=O)c4ccc(C)c(C)c4)nnc3c2)n1	1%	-3%	-3%	i
COc1ccc(Cc2nc3nccc(-c4ccc(OC)cc4)n3n2)cc1	5%	?	-29%	i
CNC(=O)c1cc(C2CC2)nc2onc(C3CCN(C(=O)c4ccccc4)CC3)c12	/	-4%	-28%	/

Screening results: PubChem, National Center for Advancing Translational Sciences (NCATS)
